Among the data in PubChem BioAssay AID1034 (Columbia University Molecular Screening Center, 2008) are activation values, retold here.

The other results are listed elsewhere or left out. Values without a mark were called inactive.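 Rule for the calls: active = activation above 30% in triplicate retests at 2 µM, then confirmed by visual review of the well images; inactive = the rest.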

The test in a line: potentiators of TNFa-induced VCAM1 expression, confirmation, imaging, HUVEC, triplicate retest (AID 1034).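 Note: scaled per plate between unstimulated and TNFa-stimulated DMSO control wells.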 Particulars: HUVEC TNFa-stimulated VCAM-1 immunofluorescence imaging; at 2 µM; stronger effect = higher value.

For `COC(=O)CN1C(=O)C2(C(C(=O)OC)=C(N)Oc3ccccc32)C2=C1CC(C)(C)CC2=O` (stereo unspecified), the activation was -16.1%.
